# In the supplement of paper PMC10646978:
# ± gives the standard deviation.
# How the values were obtained:
# Settings in all cases: modulator concentration 10 µM
# [1] = system: RAW-Dual (murine macrophage reporter line); assay: NF-kB reporter (SEAP) activity fold change vs agonist alone; higher = enhanced NF-kB activity
# Summary of the method: (§1)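 RAW-Dual murine macrophage reporter cells were seeded at 50 000 per well in 384-well plates and pre-incubated 1 hour at 37 °C with compound pin-transferred to 10 μM final. After 1 hour, a PRR agonist was added and cells incubated overnight. Supernatant NF-κB (SEAP, QUANTI-Blue, 620 nm absorbance) and IRF (Lucia luciferase, QUANTI-Luc, luminescence) signals were divided by the mean agonist-only control on the same plate to give fold change. Two replicate plates were averaged, with errors by propagation.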
# [2] = system: RAW-Dual (murine macrophage reporter line); assay: IRF reporter (Lucia luciferase) activity fold change vs agonist alone; higher = enhanced IRF activity
# Summary of the method: as §1
# [3] = system: RAW-Dual (murine macrophage reporter line); assay: viability score (confluency relative to resting cells, overnight) (fraction); higher = more viable, active = viable (0.7 or more)
# Summary of the method: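 Two confluency masks, generated with IncuCyte software over all imaged wells, were applied to IncuCyte images of RAW-Dual macrophages. The cells, in 384-well plates, had been exposed overnight to 10 μM final compound. The viability score is confluency as a fraction of resting cells, and a compound met the cutoff only with both masks above 70% of resting cells.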
# [4] = agonist: CpG ODN 1826 0.5 ug/mL
Structure (SMILES),"NF-kB reporter [1, 4]",NF-kB reporter ([1]; agonist: LPS 0.1 ug/mL),NF-kB reporter ([1]; agonist: MPLA […]),IRF reporter ([2]; agonist: 3'3'-cGAMP 10 ug/mL),IRF reporter ([2]; agonist: LPS 0.1 ug/mL),IRF reporter ([2]; agonist: MPLA […]),viability score [3]
c1ccc(CSc2nnc(-c3ccncc3)[nH]2)cc1,1.08 ± 0.085,0.945 ± 0.097,1.04 ± 0.028,0.582 ± 0.033,0.888 ± 0.043,0.872 ± 0.09,0.996 (active)
CN(C/C=C/C#CC(C)(C)C)Cc1cccc2ccccc12.Cl,1.15 ± 0.054,0.905 ± 0.072,0.913 ± 0.049,1.07 ± 0.068,0.817 ± 0.14,0.885 ± 0.19,0.702 (active)
O=C(c1ccc(Cl)cc1)c1ccc(N2CCOCC2)c([N+](=O)[O-])c1,0.696 ± 0.061,1.04 ± 0.08,0.735 ± 0.044,1.11 ± 0.027,1.62 ± 0.24,1.41 ± 0.24,1 (active)
CC(O)C(=O)O.CN1CCN(c2ccc3nc(-c4c(N)c5c(F)cccc5[nH]c4=O)[nH]c3c2)CC1,0.167 ± 0.011,0.107 ± 0.0086,0.294 ± 0.019,2.41 ± 0.23,0.434 ± 0.076,0.506 ± 0.084,0.966 (active)
CC(=O)NC(CS)C(=O)O (centres undefined),0.957 ± 0.074,0.934 ± 0.068,0.96 ± 0.09,0.946 ± 0.035,1.08 ± 0.18,1.08 ± 0.18,1.03 (active)
O=C(Nc1ccc(Br)cc1)c1cccc(S(=O)(=O)NC2CCCCC2)c1,0.746 ± 0.057,0.846 ± 0.076,1.24 ± 0.035,0.527 ± 0.019,1.04 ± 0.14,1 ± 0.17,0.983 (active)
COc1ccc(-c2noc(-c3ccc(=O)n(Cc4ncc(C)c(OC)c4C)c3)n2)cc1F,0.91 ± 0.058,0.944 ± 0.083,1.06 ± 0.073,0.961 ± 0.044,1.17 ± 0.24,1.31 ± 0.51,0.956 (active)
CC(C)C(=O)N1CCCc2ccc(NC(=O)COc3ccc4ccccc4c3)cc21,0.867 ± 0.07,1.44 ± 0.12,1.31 ± 0.071,0.771 ± 0.075,1.26 ± 0.092,1.54 ± 0.12,0.995 (active)
CN1C(=N)NC(=O)C1=Cc1cc(Br)cc(Br)c1O,0.879 ± 0.099,0.898 ± 0.09,0.954 ± 0.04,0.96 ± 0.069,0.951 ± 0.046,1.01 ± 0.11,0.998 (active)
NC(=O)NCC(N)C(=O)O (centres undefined),0.988 ± 0.082,1.02 ± 0.09,0.969 ± 0.022,0.959 ± 0.053,0.963 ± 0.12,1.02 ± 0.1,0.994 (active)
CCCCCCC1OCC2(CO)C(C)C=C(C)C1C2C (centres undefined),0.532 ± 0.075,0.697 ± 0.082,0.716 ± 0.067,1.31 ± 0.075,1.05 ± 0.17,1.21 ± 0.24,0.898 (active)
O=C(OCCN1CCCCC1)c1ccc(O)cc1,1.01 ± 0.081,1.06 ± 0.07,1.03 ± 0.04,1.08 ± 0.077,1.03 ± 0.047,1.07 ± 0.18,1 (active)
COC(=O)CSc1ccc2nnc(-c3ccc(F)cc3)n2n1,1.12 ± 0.088,1.1 ± 0.057,1.06 ± 0.023,0.71 ± 0.05,0.719 ± 0.042,0.803 ± 0.069,1 (active)
CN(C)CC/C=C1/c2ccccc2COc2ccc(CC(=O)O)cc21.Cl,1.35 ± 0.26,1.22 ± 0.36,1.66 ± 0.75,0.953 ± 0.039,1.42 ± 0.17,1.2 ± 0.094,0.992 (active)
CC(=O)N1CCC(C(=O)NCc2cccnc2-c2cnn(C)c2)CC1,1.02 ± 0.11,1.06 ± 0.11,0.903 ± 0.099,1.04 ± 0.095,1.18 ± 0.074,1.15 ± 0.25,0.995 (active)
Cc1cc(C)c(NC(=O)c2ccc(Oc3nccs3)cc2)c(C)c1,0.893 ± 0.039,1.12 ± 0.098,1.22 ± 0.18,0.844 ± 0.048,0.939 ± 0.21,1.06 ± 0.42,1.01 (active)
COc1cccc(S(=O)(=O)N2CCCC(c3nnc(C(F)(F)F)o3)C2)c1 (centres undefined),0.892 ± 0.039,1.08 ± 0.09,1.03 ± 0.06,0.885 ± 0.041,1.11 ± 0.27,1.3 ± 0.36,1.02 (active)
COc1cccc2c1C(=O)c1c(O)c3c(c(O)c1C2=O)C[C@@](O)(C(=O)CO)C[C@@H]3O[C@H]1C[C@H](N)[C@@H](O)[C@H](C)O1.Cl,0.114 ± 0.0074,0.0523 ± 0.0041,0.0992 ± 0.0043,0.0174 ± 0.0046,0.0179 ± 0.0063,0.0142 ± 0.0068,0.105 (inactive)
CCC(=O)N1CCCC1c1nc2ccccc2n1CCOc1ccc(Cl)cc1 (centres undefined),0.717 ± 0.18,1.15 ± 0.063,1.2 ± 0.095,0.967 ± 0.097,0.992 ± 0.21,1.1 ± 0.1,0.996 (active)
CC1CCN(C2=NC(=O)C(=Cc3cccc4ccccc34)S2)CC1,1.06 ± 0.087,0.987 ± 0.076,0.954 ± 0.057,0.963 ± 0.05,1.54 ± 0.23,1.2 ± 0.18,1.01 (active)
CC(Oc1ccccc1)C(=O)NCc1cc(-c2ccncc2)n(C2CCCC2)n1 (centres undefined),1.35 ± 0.1,1.24 ± 0.11,1.13 ± 0.12,1.02 ± 0.067,1.02 ± 0.064,1.12 ± 0.086,1 (active)
COc1ccc2c(C)nc(Nc3nc(C)cc(-c4ccccc4)n3)nc2c1,0.791 ± 0.079,0.879 ± 0.065,1.07 ± 0.1,0.914 ± 0.043,1.28 ± 0.12,1.37 ± 0.17,1.03 (active)
O=C(O)CC(C(=O)O)N1C(=O)C(=C2C(=O)Nc3ccc(Br)cc32)SC1=S (centres undefined),0.775 ± 0.28,1.05 ± 0.11,0.837 ± 0.069,0.894 ± 0.036,1.24 ± 0.15,1.59 ± 0.4,0.995 (active)
CCOC(=O)C(CCc1ccccc1)NC(C)C(=O)N1Cc2ccccc2CC1C(=O)O.Cl (centres undefined),1.27 ± 0.31,1.05 ± 0.057,0.977 ± 0.072,0.955 ± 0.046,1.22 ± 0.14,1.3 ± 0.13,0.997 (active)
O=c1cccnn1CC1CN(c2ncc(Br)cn2)C1,1.04 ± 0.32,1.08 ± 0.072,1.07 ± 0.096,0.964 ± 0.044,0.966 ± 0.17,1.05 ± 0.23,1 (active)
Cc1c(NC(=S)NC(=O)c2ccccc2[N+](=O)[O-])cccc1-c1nc2ccccc2o1,0.898 ± 0.074,1 ± 0.073,1.05 ± 0.11,0.649 ± 0.093,1.04 ± 0.15,1.07 ± 0.31,1 (active)
C=CC(=O)Nc1cccc(Nc2nc(Nc3ccc(N4CCN(C(C)=O)CC4)cc3OC)ncc2C(F)(F)F)c1,0.634 ± 0.16,0.662 ± 0.035,0.977 ± 0.086,0.0805 ± 0.0073,0.438 ± 0.14,0.406 ± 0.04,0.926 (active)
